Among the data in PubChem BioAssay (NCI) are growth values, retold here.

This is part of a sample that, as a whole, favours compounds with a hit. Of some 83,000 tested, about 20% had one in any assay.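 Cell lines were cultured in 96-well plates, exposed to a single compound concentration, and assessed for percent growth 48 hours later.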 Unmarked numbers belong to inactive results. Activity calls are given as the source filed them. How the source made its calls: active means growth percent below 10; inactive means the rest.

What all share (experiment): NCI-60 one-dose screen, 48 h (100 = growth as untreated, 0 = no growth, -100 = all killed)
What all share (conditions): 10 µM unless noted

In assay [1] the test system is HCT-15 colon.
The subject of assay [2] is HT29 colon.
Assay [3] deals with SNB-75 CNS.
Assay [4] has as its system SNB-19 CNS.
Assay [5] deals with U251 CNS.
Assay [6] concerns PC-3 prostate.
Assay [7] has as its system SK-MEL-5 melanoma.
Assay [8] has as its system UACC-62 melanoma.
In assay [9] the test system is LOX IMVI melanoma.
The subject of assay [10] is SK-MEL-28 melanoma.
Assay [11] concerns SK-MEL-2 melanoma.
The subject of assay [12] is EKVX NSCLC.
Assay [13] concerns SN12C renal.
Assay [14] has as its system UO-31 renal.
In assay [15] the test system is TK-10 renal.
For assay [16], the system named is ACHN renal.
The subject of assay [17] is CAKI-1 renal.
The test system of assay [18] is A498 renal.
The subject of assay [19] is CCRF-CEM leukemia.
Assay [20] relates to MOLT-4 leukemia.

Consider `CN1CCN(CCNc2nccc(-c3c(-c4cccc(O)c4)nc4sccn34)n2)S1(=O)=O`, for which the growth in [1] is 50.6%; in assay [2], 43.9%; in [3] it was 54.2%; in assay [4] it was 115%; in assay [5] it was 94.2%; in assay [6], 68.5%. In addition, the growth is 33% in assay [7]; 3.85% (active) in assay [8]; 23.8% in assay [9]; 15% in assay [10]; -24.9% (active) in assay [11]; 99.1% in assay [12]. The growth is 70.3% in assay [13]; 56.2% in assay [14]; 94.1% in [15]; 37.4% in assay [16]; 61.8% in assay [17]; 119% in assay [18]. The growth in assay [19] is 76.7%.
On to `COc1cc(-c2n/c(=C\c3c(O)[nH]c4ccc(Cl)cc34)cc3c2=Nc2ccccc2-3)ccc1F`, for which the growth in [1] was 46.4%; in assay [2], -10.3% (active); in [3], -39.5% (active); in assay [4] it was 2.79% (active); in assay [5], -88.3% (active); in assay [6], -8.04% (active). Also, the growth in [7] is 27.6%; in assay [8], 46.5%; in assay [9], 0.0846% (active); in assay [10], 1.48% (active); in [11], 67.8%; in assay [12] it was 51.6%. Also, the growth was 3.41% (active) in assay [13]; -61.4% (active) in assay [14]; 1.18% (active) in assay [15]; -41.8% (active) in assay [16]; 62.9% in assay [17]; 96.2% in assay [18].
For the compound `COc1cc(C2C3=C(COC3=O)N(CCO)c3cc4c(cc32)OCO4)cc(OC)c1OC` (configuration not stated), the growth in assay [1] is 18.1%; in [2], 0.994% (active); in assay [3], 51%; in [4], -2.19% (active); in [5] it was 2.92% (active); in assay [6] it was 19.6%. Further, the growth in [7] was -42.2% (active); in assay [8], 22.2%; in assay [9], 26.1%; in assay [10] it was 44.7%; in [11], 24.7%; in assay [12], 35.2%. Further, the growth in [13] was 16.8%; in assay [14] it was 45.8%; in assay [15], 54.4%; in assay [16], 40.1%; in assay [17], 50.6%; in [18] it was -19.6% (active).
For the compound `Cc1c(C)c([N+](=O)[O-])c(C)c([N+](=O)[O-])c1C`, the growth in [1] was 108%; in assay [2] it was 93.5%; in [3], 104%; in [4], 97.1%; in assay [5], 100%; in assay [6], 98.7%. Also, the growth in assay [7] is 101%; in assay [8], 102%; in assay [9] it was 99.6%; in assay [10], 104%; in assay [11], 102%; in [12], 103%. Besides, the growth in assay [13] is 102%; in assay [14], 105%; in [15], 102%; in assay [16], 118%; in [17] it was 99.3%; in assay [18] it was 94.3%.
On to `CN(CCN(C)c1ccc(C(=N)N)cc1)c1ccc(C(=N)N)cc1`, for which the growth is 102% in [1]; 108% in assay [2]; 99.6% in [3]; 121% in [4]; 95.4% in [5]; 81.3% in assay [6]. Further, the growth in assay [7] was 92%; in assay [8], 78.7%; in [9], 99.9%; in [10], 108%; in assay [11], 94.4%; in assay [12], 94.4%. Further, the growth in [13] was 74.3%; in assay [14], 79.8%; in assay [15], 115%; in assay [16], 105%; in [17], 68.6%; in assay [18] it was 71.4%. Besides, the growth in assay [19] was -72% (active).
Regarding `COc1ccc(C(=O)C2C(C#N)C(C#N)C3C=Cc4ccccc4N32)cc1` (configuration not stated), the growth in assay [1] was 16.9%; in [2], 8.8% (active); in assay [3], -21.3% (active); in [4], 32.7%; in assay [5], 34.6%; in assay [6] it was 29.2%. Further, the growth in assay [7] was 15.2%; in assay [8], 57.6%; in [9], 43.5%; in assay [10], 57.6%; in assay [11] it was 44.5%; in assay [12], 56.7%. In addition, the growth in assay [13] is 32.7%; in assay [14] it was 42%; in assay [15], 91.9%; in [16], 44%; in [17], 27.4%; in [18], -9.53% (active). Further, the values for the growth in [19] and in assay [20] were 16.2% and 37.5%, respectively.
Consider `O=C(/C(=C\c1ccc([N+](=O)[O-])cc1)S(=O)Cc1ccc(F)cc1)c1ccc(F)cc1` (configuration not stated), for which the growth in assay [1] was 2.57% (active); in assay [2], -55% (active); in assay [3] it was 72.1%; in assay [4] it was 41%; in assay [5], 10.3%; in assay [6], 7.46% (active). In addition, the growth was 76.7% in [7]; -22.4% (active) in [8]; -52.1% (active) in assay [9]; 23.2% in assay [10]; 78% in assay [11]; 84.2% in [12]. Also, the growth in assay [13] was -43.7% (active); in [14] it was -39% (active); in assay [15], 25.8%; in assay [16] it was -7.56% (active); in [17], 44.3%; in [18], 82.2%. In addition, the growth in [19] was 0.265% (active); in assay [20], 5.93% (active).
As to `NS(=O)(=O)c1ccc(CCN2C(=O)C3C(C2=O)C2(Cl)C(Cl)=C(Cl)C3(Cl)C2(Cl)Cl)cc1` (configuration not stated), the growth in assay [1] was 90.5%; in assay [2], 85.8%; in assay [3], 88%; in [4] it was 101%; in [5] it was 104%; in [6], 42.3%. The growth in assay [7] is 92.9%; in assay [8], 75.2%; in assay [9] it was 92.1%; in assay [10], 108%; in [11], 99%; in [12], 93%. Further, the growth is 99.9% in assay [13]; 85.8% in assay [14]; 110% in assay [15]; 111% in assay [16]; 71.7% in [17]; 114% in assay [18]. For the same compound, the growth in [19] is 49.6%; in assay [20], 88.3%.
Regarding `O=C(Cn1c[n+](CC(=O)c2ccc([N+](=O)[O-])cc2)c2ccccc21)Nc1cccc2cccnc12`, the growth in [1] is 101%; in assay [2], 40.4%; in [3] it was 29.8%; in assay [4] it was 37.5%; in assay [5], 63.7%; in assay [6], 38.9%. Moreover, the growth is 95.8% in [7]; 69.1% in [8]; 86.3% in assay [9]; 78.7% in assay [10]; 41.4% in assay [11]; 73.6% in [12]. Further, the growth in assay [13] is 30%; in assay [14], 66%; in [15] it was 114%; in [16], 93.8%; in assay [17], 84.1%; in [18], 94.7%. Also, the growth was 89.4% in assay [19] and 92.8% in assay [20].
As for `CC(=O)[C@@H]1CC[C@]2(C(N)=O)CC[C@]3(C)[C@H](CC[C@@H]4[C@@]5(C)CCCNC(C)(C)[C@@H]5CC[C@]43C)[C@@H]12`, the growth is 70.7% in [1]; 3.98% (active) in [2]; 80.4% in assay [3]; 86.2% in [4]; 81.7% in assay [5]; 65.5% in [6]. The growth was 75.9% in assay [7]; 83.5% in [8]; 84.4% in [9]; 95.8% in assay [10]; 86.2% in [11]; 93.9% in [12]. Moreover, the growth in assay [13] is 86.5%; in assay [14], 76.5%; in assay [15], 120%; in assay [16] it was 107%; in assay [17], 93.1%; in assay [18], 96.6%. The growth in assay [19] is 88.3%; in assay [20], 60.5%.
In the case of `Cc1ccc(-c2nc3ccccn3c2/C=C2/C(=O)Nc3cc(Cl)ccc32)cc1`, the growth in [1] is 53.3%; in assay [2], 66.5%; in assay [3], 61.8%; in assay [4], 87.5%; in assay [5], 96.4%; in [6], 70.1%. Moreover, the growth in assay [7] is 71.9%; in assay [8] it was 74.1%; in assay [9] it was 53.8%; in assay [10] it was 91.8%; in assay [11], 87.7%; in [12], 91.9%. Also, the growth was 77.5% in assay [13]; 62.5% in assay [14]; 120% in assay [15]; 92.3% in assay [16]; 62.6% in assay [17]; 98.2% in assay [18]. Further, the figures for the growth in [19] and in assay [20] were 56.2% and 53.4%, respectively.
As to `NC(=O)CSSCC(N)=O`, the growth in [1] was 102%; in [2] it was 105%; in [3] it was 95.2%; in [4] it was 101%; in assay [5] it was 93.4%; in [6] it was 92.1%. The growth was 98.4% in assay [7]; 95.8% in assay [8]; 100% in assay [9]; 109% in assay [10]; 107% in assay [11]; 86.7% in assay [12]. The growth is 108% in assay [13]; 93% in [14]; 110% in assay [15]; 100% in assay [16]; 99% in assay [17]; 127% in [18]. For the same compound, the results for the growth in assay [19] and in assay [20] were 88.3% and 76.8%, respectively.
As to `C=C(C)[C@@H]1CC[C@]2(C(=O)N[C@@H](Cc3ccccc3)C(=O)OC)CC[C@]3(C)[C@H](CC[C@@H]4[C@@]5(C)CCC(=O)C(C)(C)[C@@H]5CC[C@]43C)[C@@H]12`, the growth in [1] is 94%; in assay [2] it was 70.1%; in assay [3] it was 87.1%; in assay [4] it was 104%; in assay [5] it was 85.2%; in assay [6], 52.3%. The growth in [7] is 95.2%; in assay [8], 56.9%; in [9], 73.9%; in assay [10], 97.9%; in [11] it was 75.8%; in [12], 85.4%. Moreover, the growth in assay [13] was 95.3%; in assay [14], 75.7%; in assay [15], 90.9%; in assay [16], 90.5%; in assay [17], 45.5%; in [18] it was 84%. Moreover, the growth in [19] is 84.7%; in assay [20], 64.6%.
For `CCOC(=O)c1cc(C(=O)c2ccc(OC)c(OC)c2)n2c1ccc1ccccc12`, the growth in assay [1] is 84.5%; in [2], 103%; in assay [3], 48.5%; in assay [4] it was 94%; in [5], 96.2%; in assay [6] it was 81.7%. Also, the growth is 89.8% in assay [7]; 74.3% in [8]; 85.1% in [9]; 106% in assay [10]; 104% in assay [11]; 76.1% in assay [12]. For the same compound, the growth in [13] was 83.7%; in assay [14], 58.4%; in [15], 154%; in assay [16], 91%; in assay [17] it was 64.6%; in assay [18] it was 97.1%. Besides, the growth in assay [19] was 94%; in assay [20] it was 89.6%.
